Source: article PMC7862700, “An all-to-all approach to the identification of sequence-specific readers for epigenetic DNA modifications on cytosine”

Tests used:
Assay in all cases: DAPPL (digital affinity profiling via proximity ligation, sequencing); 10 mM Tris-HCl pH 7.5, 50 mM NaCl, 1 mM DTT, 4% glycerol, room temperature, 30 min; GST-TFs on glutathione beads, 16-mer random dsDNA library, 0.1% formaldehyde crosslink after washing; high values mean tight binding
Settings in all cases: protein: recombinant; tags: N-terminal GST; dsDNA, one strand shown
FEV = molecular target: T1, FEV (Homo sapiens, UniProt Q99581 1-238)
T1 sequence: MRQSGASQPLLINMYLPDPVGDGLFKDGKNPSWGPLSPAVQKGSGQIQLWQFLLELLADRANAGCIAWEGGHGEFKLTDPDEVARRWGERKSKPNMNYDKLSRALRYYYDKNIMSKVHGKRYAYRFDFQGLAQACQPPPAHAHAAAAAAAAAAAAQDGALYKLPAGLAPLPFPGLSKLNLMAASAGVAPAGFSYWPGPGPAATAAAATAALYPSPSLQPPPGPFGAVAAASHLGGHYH
In short: (§1)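 After expression in yeast as GST fusions, human transcription factors were bound to glutathione beads, DNA-barcoded and mixed with a tag-only sample. The pools were incubated with 200 nmole of a 16-mer random double-stranded DNA library in Tris/NaCl/DTT/glycerol buffer (30 min, room temperature), washed and crosslinked with 0.1% formaldehyde. Proximity ligation with BsaI/T4 ligase ran for 1 h at 37 °C, before PCR amplification and sequencing on an Illumina NextSeq500. Binding signal is a hexamer's read frequency for a factor divided by its frequency for the tag-only sample.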

ETV5 = ETV5 (Homo sapiens, UniProt P41161 1-510)
In short: as §1

SPIC = molecular target: T2, SPIC (Homo sapiens, UniProt Q8N5J4 1-248)
T2 sequence: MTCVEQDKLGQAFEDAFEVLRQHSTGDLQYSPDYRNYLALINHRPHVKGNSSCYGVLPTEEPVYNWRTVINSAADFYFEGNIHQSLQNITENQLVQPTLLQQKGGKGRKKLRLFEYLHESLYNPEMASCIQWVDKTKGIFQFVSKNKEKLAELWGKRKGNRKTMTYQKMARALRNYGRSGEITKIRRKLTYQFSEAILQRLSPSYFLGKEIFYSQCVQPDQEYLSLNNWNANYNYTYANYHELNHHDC
In short: as §1

ELF4 = ELF4 (Homo sapiens, UniProt Q99607 1-663)
In short: as §1

ELK4 = molecular target: T3, ELK4 (Homo sapiens, UniProt P28324-2 1-405)
T3 sequence: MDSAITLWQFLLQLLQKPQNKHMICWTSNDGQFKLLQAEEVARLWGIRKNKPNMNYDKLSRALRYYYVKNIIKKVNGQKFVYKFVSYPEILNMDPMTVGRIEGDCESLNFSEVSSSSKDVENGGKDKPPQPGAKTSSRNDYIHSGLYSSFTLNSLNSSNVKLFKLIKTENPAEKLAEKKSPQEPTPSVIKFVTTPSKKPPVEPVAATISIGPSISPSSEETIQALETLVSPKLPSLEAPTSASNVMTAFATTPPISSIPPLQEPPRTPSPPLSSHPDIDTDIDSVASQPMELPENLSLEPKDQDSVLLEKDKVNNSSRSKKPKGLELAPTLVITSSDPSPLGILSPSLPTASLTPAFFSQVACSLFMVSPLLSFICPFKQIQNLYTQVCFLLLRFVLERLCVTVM
In short: as §1

ETV2 = molecular target: T4, ETV2 (Homo sapiens, UniProt O00321 1-342)
T4 sequence: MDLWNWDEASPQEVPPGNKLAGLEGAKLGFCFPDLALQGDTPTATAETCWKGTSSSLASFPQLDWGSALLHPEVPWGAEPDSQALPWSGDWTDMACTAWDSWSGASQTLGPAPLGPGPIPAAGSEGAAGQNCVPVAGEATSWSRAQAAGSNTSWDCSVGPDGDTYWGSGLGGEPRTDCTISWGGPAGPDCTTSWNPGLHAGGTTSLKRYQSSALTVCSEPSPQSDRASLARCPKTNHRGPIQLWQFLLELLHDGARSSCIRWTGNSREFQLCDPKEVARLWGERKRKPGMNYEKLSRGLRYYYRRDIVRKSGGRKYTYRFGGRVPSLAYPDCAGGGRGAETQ
In short: as §1

ELF3 = molecular target: T5, ELF3 (Homo sapiens, UniProt P78545 1-371)
T5 sequence: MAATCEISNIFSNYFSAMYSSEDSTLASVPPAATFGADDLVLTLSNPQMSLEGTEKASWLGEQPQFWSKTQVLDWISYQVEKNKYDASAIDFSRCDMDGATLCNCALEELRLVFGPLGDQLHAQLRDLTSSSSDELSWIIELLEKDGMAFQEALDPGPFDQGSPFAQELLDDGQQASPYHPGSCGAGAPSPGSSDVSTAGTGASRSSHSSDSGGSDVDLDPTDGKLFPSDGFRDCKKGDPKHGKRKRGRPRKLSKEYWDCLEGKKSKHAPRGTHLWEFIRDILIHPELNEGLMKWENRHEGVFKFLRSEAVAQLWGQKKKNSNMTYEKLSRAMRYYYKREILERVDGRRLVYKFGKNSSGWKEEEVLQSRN
In short: as §1

ETV1 = ETV1 (Homo sapiens, UniProt P50549 1-477)
In short: as §1

ERF = molecular target: T6, ERF (Homo sapiens, UniProt P50548 1-548)
T6 sequence: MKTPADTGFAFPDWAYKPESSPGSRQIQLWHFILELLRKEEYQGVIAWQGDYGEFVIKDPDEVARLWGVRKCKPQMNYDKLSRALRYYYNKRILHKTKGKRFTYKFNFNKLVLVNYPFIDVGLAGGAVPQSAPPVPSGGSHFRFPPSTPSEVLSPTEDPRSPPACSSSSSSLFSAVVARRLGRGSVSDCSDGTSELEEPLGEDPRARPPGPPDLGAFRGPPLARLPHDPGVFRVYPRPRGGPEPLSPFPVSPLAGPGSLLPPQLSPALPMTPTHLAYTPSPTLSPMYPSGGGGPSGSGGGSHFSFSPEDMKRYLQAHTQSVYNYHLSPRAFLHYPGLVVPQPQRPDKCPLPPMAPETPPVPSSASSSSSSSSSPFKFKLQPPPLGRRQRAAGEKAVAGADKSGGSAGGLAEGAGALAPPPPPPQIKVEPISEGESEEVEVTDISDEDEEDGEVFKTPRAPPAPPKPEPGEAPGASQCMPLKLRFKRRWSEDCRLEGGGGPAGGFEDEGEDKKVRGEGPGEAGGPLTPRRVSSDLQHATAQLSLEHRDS
In short: as §1

ETV3L = molecular target: T7, ETV3L (Homo sapiens, UniProt Q6ZN32 1-361)
T7 sequence: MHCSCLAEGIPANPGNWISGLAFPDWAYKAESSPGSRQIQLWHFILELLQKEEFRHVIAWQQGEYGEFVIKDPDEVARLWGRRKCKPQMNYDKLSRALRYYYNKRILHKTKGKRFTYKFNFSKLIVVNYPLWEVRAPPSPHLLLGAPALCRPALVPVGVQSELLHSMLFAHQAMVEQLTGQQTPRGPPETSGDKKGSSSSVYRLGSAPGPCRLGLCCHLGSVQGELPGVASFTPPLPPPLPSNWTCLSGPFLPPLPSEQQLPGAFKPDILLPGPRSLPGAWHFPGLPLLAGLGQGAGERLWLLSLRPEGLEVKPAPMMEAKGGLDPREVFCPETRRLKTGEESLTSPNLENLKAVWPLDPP
In short: as §1

ETS2 = molecular target: T8, ETS2 (Homo sapiens, UniProt P15036 1-469)
T8 sequence: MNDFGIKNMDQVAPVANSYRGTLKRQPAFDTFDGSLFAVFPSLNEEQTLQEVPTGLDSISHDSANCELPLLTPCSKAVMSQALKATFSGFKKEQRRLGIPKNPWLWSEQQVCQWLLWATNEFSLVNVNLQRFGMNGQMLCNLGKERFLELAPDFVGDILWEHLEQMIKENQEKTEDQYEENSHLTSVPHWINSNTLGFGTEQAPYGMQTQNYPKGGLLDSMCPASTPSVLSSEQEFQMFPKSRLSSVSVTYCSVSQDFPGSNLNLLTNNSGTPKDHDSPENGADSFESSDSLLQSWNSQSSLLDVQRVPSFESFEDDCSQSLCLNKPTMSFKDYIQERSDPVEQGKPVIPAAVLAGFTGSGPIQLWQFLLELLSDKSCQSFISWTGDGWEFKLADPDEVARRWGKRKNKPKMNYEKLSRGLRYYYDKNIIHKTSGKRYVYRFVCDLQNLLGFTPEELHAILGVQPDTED
In short: as §1

SPDEF = molecular target: T9, SPDEF (Homo sapiens, UniProt O95238 1-335)
T9 sequence: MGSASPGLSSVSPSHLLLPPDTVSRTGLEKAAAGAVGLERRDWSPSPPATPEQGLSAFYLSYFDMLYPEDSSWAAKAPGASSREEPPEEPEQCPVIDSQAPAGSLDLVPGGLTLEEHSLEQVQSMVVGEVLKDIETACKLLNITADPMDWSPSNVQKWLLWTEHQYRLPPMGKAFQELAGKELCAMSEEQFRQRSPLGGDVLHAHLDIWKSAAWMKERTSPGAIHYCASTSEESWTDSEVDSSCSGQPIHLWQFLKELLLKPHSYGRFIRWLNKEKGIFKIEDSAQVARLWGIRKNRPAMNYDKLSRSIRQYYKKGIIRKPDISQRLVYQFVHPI
In short: as §1

ELF5 = molecular target: T10, ELF5 (Homo sapiens, UniProt Q9UKW6-2 1-255)
T10 sequence: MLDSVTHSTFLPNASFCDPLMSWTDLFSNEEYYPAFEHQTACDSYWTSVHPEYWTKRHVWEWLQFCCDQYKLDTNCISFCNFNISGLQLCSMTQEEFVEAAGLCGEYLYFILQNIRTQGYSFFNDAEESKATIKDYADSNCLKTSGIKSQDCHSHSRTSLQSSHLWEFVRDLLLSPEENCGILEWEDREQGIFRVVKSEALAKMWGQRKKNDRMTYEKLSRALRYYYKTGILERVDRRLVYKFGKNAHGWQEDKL
In short: as §1

ETV3 = molecular target: T11, ETV3 (Homo sapiens, UniProt P41162-2 1-143)
T11 sequence: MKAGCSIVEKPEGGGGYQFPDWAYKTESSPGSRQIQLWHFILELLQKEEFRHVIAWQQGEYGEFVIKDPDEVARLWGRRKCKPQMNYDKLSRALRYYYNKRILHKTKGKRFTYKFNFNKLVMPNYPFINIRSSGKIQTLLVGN
In short: as §1

ETV6 = ETV6 (Homo sapiens, UniProt P41212 1-452)
In short: as §1

ETV7 = molecular target: T12, ETV7 (Homo sapiens, UniProt Q9Y603 1-341)
T12 sequence: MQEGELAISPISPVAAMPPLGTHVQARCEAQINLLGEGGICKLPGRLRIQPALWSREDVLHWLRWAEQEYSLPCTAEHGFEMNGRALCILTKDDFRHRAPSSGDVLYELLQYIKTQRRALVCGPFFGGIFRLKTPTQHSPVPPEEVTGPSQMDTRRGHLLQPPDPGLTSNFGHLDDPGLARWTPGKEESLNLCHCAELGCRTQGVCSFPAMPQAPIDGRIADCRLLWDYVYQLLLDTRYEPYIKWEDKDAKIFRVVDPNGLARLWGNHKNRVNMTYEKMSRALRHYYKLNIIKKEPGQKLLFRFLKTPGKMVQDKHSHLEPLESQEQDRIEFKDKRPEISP
In short: as §1

CRX = CRX (Homo sapiens, UniProt O43186 1-299)
In short: as §1

Sequence of ETV6 (P41212 whole entry): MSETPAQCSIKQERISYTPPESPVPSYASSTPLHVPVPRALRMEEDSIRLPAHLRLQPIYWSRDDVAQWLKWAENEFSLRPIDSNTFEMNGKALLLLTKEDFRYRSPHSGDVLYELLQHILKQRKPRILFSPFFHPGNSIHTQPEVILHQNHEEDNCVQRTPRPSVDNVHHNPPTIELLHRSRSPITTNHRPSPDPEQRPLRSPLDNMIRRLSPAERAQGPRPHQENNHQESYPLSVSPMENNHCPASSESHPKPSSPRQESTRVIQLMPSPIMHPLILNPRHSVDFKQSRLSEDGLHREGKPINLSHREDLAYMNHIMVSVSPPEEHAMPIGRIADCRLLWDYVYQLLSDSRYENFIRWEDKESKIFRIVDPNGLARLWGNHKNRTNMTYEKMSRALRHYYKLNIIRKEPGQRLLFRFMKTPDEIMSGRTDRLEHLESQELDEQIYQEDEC
Sequence of ETV5 (P41161 whole entry): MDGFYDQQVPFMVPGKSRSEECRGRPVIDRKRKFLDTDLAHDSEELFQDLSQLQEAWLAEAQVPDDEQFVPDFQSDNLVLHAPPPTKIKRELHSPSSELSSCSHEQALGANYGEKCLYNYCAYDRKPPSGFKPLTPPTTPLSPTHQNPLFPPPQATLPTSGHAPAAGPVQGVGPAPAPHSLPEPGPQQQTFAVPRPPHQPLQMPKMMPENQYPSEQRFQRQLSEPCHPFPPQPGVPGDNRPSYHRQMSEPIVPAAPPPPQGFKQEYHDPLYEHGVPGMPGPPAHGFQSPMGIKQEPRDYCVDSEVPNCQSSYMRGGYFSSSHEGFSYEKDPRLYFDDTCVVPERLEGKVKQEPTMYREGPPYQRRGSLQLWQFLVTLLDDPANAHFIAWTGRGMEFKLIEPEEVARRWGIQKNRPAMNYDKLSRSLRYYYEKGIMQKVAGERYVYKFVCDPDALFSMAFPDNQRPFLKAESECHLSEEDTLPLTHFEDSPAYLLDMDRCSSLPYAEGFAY
Sequence of ELF4 (Q99607 whole entry): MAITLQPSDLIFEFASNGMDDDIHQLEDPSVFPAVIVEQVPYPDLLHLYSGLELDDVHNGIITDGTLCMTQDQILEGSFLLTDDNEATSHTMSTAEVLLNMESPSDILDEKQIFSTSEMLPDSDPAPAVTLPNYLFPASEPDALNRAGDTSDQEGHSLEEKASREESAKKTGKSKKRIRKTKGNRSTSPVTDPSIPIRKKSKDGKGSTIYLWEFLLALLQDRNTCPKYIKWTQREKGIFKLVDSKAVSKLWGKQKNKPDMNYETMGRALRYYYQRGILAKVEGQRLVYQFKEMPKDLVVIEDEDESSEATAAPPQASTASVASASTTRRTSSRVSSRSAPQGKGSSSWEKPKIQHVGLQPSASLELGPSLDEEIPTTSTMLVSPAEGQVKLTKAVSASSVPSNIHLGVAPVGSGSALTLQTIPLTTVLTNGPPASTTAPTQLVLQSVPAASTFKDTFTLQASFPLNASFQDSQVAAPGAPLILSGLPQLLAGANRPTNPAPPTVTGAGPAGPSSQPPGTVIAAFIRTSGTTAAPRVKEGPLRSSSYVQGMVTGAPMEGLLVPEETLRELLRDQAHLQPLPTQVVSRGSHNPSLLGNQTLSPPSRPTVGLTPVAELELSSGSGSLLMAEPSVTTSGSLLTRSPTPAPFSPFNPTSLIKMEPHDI
Sequence of ETV1 (P50549 whole entry): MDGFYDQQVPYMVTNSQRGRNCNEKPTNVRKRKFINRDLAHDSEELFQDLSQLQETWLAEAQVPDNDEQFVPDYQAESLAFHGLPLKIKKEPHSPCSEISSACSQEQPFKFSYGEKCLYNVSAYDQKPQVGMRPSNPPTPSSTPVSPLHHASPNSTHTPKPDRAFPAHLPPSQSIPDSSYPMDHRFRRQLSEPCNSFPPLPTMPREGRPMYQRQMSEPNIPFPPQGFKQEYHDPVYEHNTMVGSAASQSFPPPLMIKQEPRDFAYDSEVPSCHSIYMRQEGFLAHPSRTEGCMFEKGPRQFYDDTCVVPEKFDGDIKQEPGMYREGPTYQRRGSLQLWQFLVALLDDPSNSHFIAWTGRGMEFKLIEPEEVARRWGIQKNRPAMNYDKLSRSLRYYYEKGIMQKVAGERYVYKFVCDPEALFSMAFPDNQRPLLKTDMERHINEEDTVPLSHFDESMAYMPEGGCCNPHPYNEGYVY
Sequence of CRX (O43186 whole entry): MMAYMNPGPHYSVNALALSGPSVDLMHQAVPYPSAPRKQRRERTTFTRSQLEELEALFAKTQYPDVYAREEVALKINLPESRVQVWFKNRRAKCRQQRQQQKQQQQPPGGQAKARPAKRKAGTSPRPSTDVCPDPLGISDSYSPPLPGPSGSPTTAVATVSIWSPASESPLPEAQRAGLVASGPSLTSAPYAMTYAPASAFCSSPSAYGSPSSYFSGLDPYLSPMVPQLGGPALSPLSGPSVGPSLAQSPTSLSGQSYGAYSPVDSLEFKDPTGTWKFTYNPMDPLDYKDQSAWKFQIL

With CCAAAC the binding signal (FEV) was 1.08 fold enrichment (6-mer frequency, TF over GST control), the binding signal (ETV5) was 1.07 fold enrichment (6-mer frequency, TF over GST control) and the binding signal (SPIC) was 1.16 fold enrichment (6-mer frequency, TF over GST control). For the same sequence, the binding signal (ELF4) was 1.14 fold enrichment (6-mer frequency, TF over GST control), the binding signal (ELK4) was 1.15 fold enrichment (6-mer frequency, TF over GST control) and the binding signal (ETV2) was 1.07 fold enrichment (6-mer frequency, TF over GST control). For the same sequence, the binding signal (ELF3) was 1.11 fold enrichment (6-mer frequency, TF over GST control), the binding signal (ETV1) was 1.02 fold enrichment (6-mer frequency, TF over GST control) and the binding signal (ERF) was 1.08 fold enrichment (6-mer frequency, TF over GST control). For the same sequence, the binding signal (ETV3L) was 1.12 fold enrichment (6-mer frequency, TF over GST control), the binding signal (ETS2) was 1.1 fold enrichment (6-mer frequency, TF over GST control) and the binding signal (SPDEF) was 1.11 fold enrichment (6-mer frequency, TF over GST control). For the same sequence, the binding signal (ELF5) was 1.09 fold enrichment (6-mer frequency, TF over GST control), the binding signal (ETV3) was 1.11 fold enrichment (6-mer frequency, TF over GST control) and the binding signal (ETV6) was 1.07 fold enrichment (6-mer frequency, TF over GST control).

In the case of CATGGG, the binding signal (ETV5) is reported as 1.01 fold enrichment (6-mer frequency, TF over GST control), the binding signal (SPIC) is reported as 1.05 fold enrichment (6-mer frequency, TF over GST control) and the binding signal (ELF4) is reported as 1 fold enrichment (6-mer frequency, TF over GST control). The binding signal (ELK4) was 1.02 fold enrichment (6-mer frequency, TF over GST control), the binding signal (ETV2) was 1.04 fold enrichment (6-mer frequency, TF over GST control) and the binding signal (ERF) was 1.01 fold enrichment (6-mer frequency, TF over GST control). For the same sequence, the binding signal (ETV3L) was 1.14 fold enrichment (6-mer frequency, TF over GST control), the binding signal (ETV7) was 1.03 fold enrichment (6-mer frequency, TF over GST control) and the binding signal (ELF5) was 1.04 fold enrichment (6-mer frequency, TF over GST control). For the same sequence, the binding signal (ETV6) was 1.01 fold enrichment (6-mer frequency, TF over GST control).

With CCCCGC the binding signal (FEV) was 1.14 fold enrichment (6-mer frequency, TF over GST control), the binding signal (ETV5) was 1.18 fold enrichment (6-mer frequency, TF over GST control) and the binding signal (SPIC) was 1.34 fold enrichment (6-mer frequency, TF over GST control). The binding signal (ELF4) was 1.24 fold enrichment (6-mer frequency, TF over GST control), the binding signal (ELK4) was 1.36 fold enrichment (6-mer frequency, TF over GST control) and the binding signal (ELF3) was 1.29 fold enrichment (6-mer frequency, TF over GST control). For the same sequence, the binding signal (CRX) was 1.01 fold enrichment (6-mer frequency, TF over GST control), the binding signal (ETV1) was 1.17 fold enrichment (6-mer frequency, TF over GST control) and the binding signal (ERF) was 1.11 fold enrichment (6-mer frequency, TF over GST control). For the same sequence, the binding signal (ETV3L) was 1.23 fold enrichment (6-mer frequency, TF over GST control), the binding signal (ETS2) was 1.14 fold enrichment (6-mer frequency, TF over GST control) and the binding signal (SPDEF) was 1.06 fold enrichment (6-mer frequency, TF over GST control). The binding signal (ETV7) was 1.19 fold enrichment (6-mer frequency, TF over GST control), the binding signal (ELF5) was 1.07 fold enrichment (6-mer frequency, TF over GST control) and the binding signal (ETV3) was 1.14 fold enrichment (6-mer frequency, TF over GST control). For the same sequence, the binding signal (ETV6) was 1.16 fold enrichment (6-mer frequency, TF over GST control).
